# In PubChem BioAssay (NCI):
# This is part of a sample that, as a whole, favours compounds with a hit. Of some 83,000 tested, about 20% had one in any assay.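 Growth was measured after 48 h exposure to one concentration of compound in 96-well plates. Values under 10 count as active.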 Values without a mark were called inactive. Activity calls are given as the source filed them.
# What was measured:
# Assay in all cases: NCI-60 one-dose screen, 48 h (100 = growth as untreated, 0 = no growth, -100 = all killed)
# Conditions in all cases: 10 µM
# SR leukemia = system: SR leukemia
# RPMI-8226 leukemia = system: RPMI-8226 leukemia
# OVCAR-8 ovarian = system: OVCAR-8 ovarian
# OVCAR-5 ovarian = system: OVCAR-5 ovarian
# OVCAR-4 ovarian = system: OVCAR-4 ovarian
# SK-OV-3 ovarian = system: SK-OV-3 ovarian
# IGROV1 ovarian = system: IGROV1 ovarian
# OVCAR-3 ovarian = system: OVCAR-3 ovarian
# HS 578T breast = system: HS 578T breast
# NCI/ADR-RES ovarian = system: NCI/ADR-RES ovarian
SMILES,growth (SR leukemia),growth (RPMI-8226 leukemia),growth (OVCAR-8 ovarian),growth (OVCAR-5 ovarian),growth (OVCAR-4 ovarian),growth (SK-OV-3 ovarian),growth (IGROV1 ovarian),growth (OVCAR-3 ovarian),growth (HS 578T breast),growth (NCI/ADR-RES ovarian)
Cc1ccc2c3c(cccc13)-c1ccccc1C2=O,94.1%,97.8%,94.2%,113%,105%,92.1%,94%,108%,94%,99%
O=C(O)CCCCSCCCCC(=O)O,87.6%,97.9%,106%,122%,113%,98.7%,97.9%,109%,104%,109%
CCOc1nc(-c2ccccc2)cc2c(O)c(C(=O)NCCCO)[nH]c(=O)c12,141%,51.2%,108%,92.4%,103%,84.6%,57.6%,93.1%,100%,113%
COc1ccc(-c2nc(-c3nc4ccc(OC)cc4[nH]3)c3ccccn23)cc1,32.4%,3.21% (active),30.8%,89.7%,50.5%,92.3%,57.2%,81.8%,80%,50.9%
COc1ccc(-c2nc(-c3ccccc3)c(-c3ccccc3)[nH]2)cc1OC1CCCC1,41.9%,56.6%,74.9%,82.7%,81.6%,89.3%,105%,81.4%,86.5%,79.5%
C=CCN1C(=O)/C(=C\c2ccc3c(c2)CCC3)SC1=S,93.1%,91.9%,104%,99.8%,106%,98.6%,106%,109%,112%,105%
CCCCCCCCCCCC(c1ccccc1)N(C)C (stereo not given),77%,83.5%,97.7%,99.2%,84.7%,108%,96.1%,106%,93.3%,96.1%
COc1ccc(S(=O)(=O)Nc2cc(/C=C\c3cc(OC)c(OC)c(OC)c3)ccc2OC)cc1,10.2%,7.64% (active),9.01% (active),30.7%,34.4%,11.8%,13.6%,-19.8% (active),10.6%,11%
CCCCCCCC/C=C/CCCCCCCCC1=NCCN1CCO,-8.86% (active),52.7%,74.9%,95.2%,81.7%,97.8%,63.8%,83.1%,81%,81.1%
CCSc1nc2c([nH]1)c(=O)n(C)c(=S)n2C,118%,112%,108%,99.1%,114%,103%,116%,112%,115%,105%
Cc1nn2c(/C=C3/C(=O)Nc4ccc(Cl)cc43)c(-c3ccccc3)nc2s1,-12.7% (active),23.7%,14.6%,73.6%,-52.3% (active),-0.11% (active),3.8% (active),9.92% (active),-6.37% (active),38.3%
O=C(Nc1cccc(Cl)c1)Nc1cc2ncncc2cc1OCc1cccc(F)c1,-1.31% (active),-0.539% (active),3.52% (active),29.6%,22.4%,28.1%,19%,12.6%,45.9%,13.6%
c1ccc(OCCC[P+](c2ccccc2)(c2ccccc2)c2ccccc2)cc1,-21.2% (active),-27.6% (active),7.15% (active),29%,8.32% (active),19.6%,10.5%,7.59% (active),43.3%,93.3%
COc1ccc(C(=O)/C=C/c2cc(-c3ccc(OC)c(OC)c3)n[nH]2)cc1OC,4.7% (active),-45.9% (active),-22.8% (active),-8.32% (active),-38.9% (active),41.2%,-32.7% (active),-42% (active),46.6%,4.63% (active)
CC(=O)Nc1nc(C)c(C(=O)N/N=C/c2cccn2C)s1,107%,110%,101%,110%,108%,141%,-1.21% (active),105%,72.5%,96%
CC(C)OP(=O)(O)c1ncc(-c2ccc(C(F)(F)F)cc2)c(NC2CCCCCC2)n1,86.3%,8.81% (active),52.3%,84.6%,52%,85.2%,62.4%,12.1%,81.7%,97.5%
CCCCCCCCCCCC(=O)NCCCN(C)C,2.57% (active),78.4%,93.7%,91.1%,96.5%,95.6%,92%,108%,106%,98.7%
COc1ccc(Nc2ccnc(N3CCN(c4ccnc5cc(Cl)ccc45)CC3)n2)cc1,1.29% (active),-23.1% (active),0.239% (active),9.98% (active),10.7%,12.7%,-0.0353% (active),15.8%,10.4%,-2.96% (active)
O=[N+]([O-])c1ccc(S(=O)(=O)OCCCCOS(=O)(=O)c2ccc([N+](=O)[O-])cc2)cc1,100%,106%,108%,103%,108%,115%,115%,105%,105%,98.9%
CC(=O)OC1Oc2ccccc2-c2oc(=O)c(-c3ccc(F)cc3)cc21 (stereo not given),65.3%,90.8%,77.7%,104%,88.6%,92.6%,59.8%,110%,-26.6% (active),96.4%
COc1ccc(/C(=C/c2cc(OC)c(OC)cc2[N+](=O)[O-])C(=O)O)cc1,99.6%,97.3%,109%,111%,113%,99.9%,107%,125%,114%,110%
COc1ccc(-c2nsc3c2NC(=O)CC3c2cccc(Cl)c2)cc1 (stereo not given),7.99% (active),12.4%,33.7%,32.8%,53.2%,3.46% (active),39.2%,11.4%,37.6%,15.7%
CCOc1ccc2c(c1)CC[C@@H]1[C@@H]2CC[C@]2(C)[C@@H](O)[C@@H](O)C[C@@H]12,88.5%,92.9%,95.1%,95.7%,90.2%,113%,106%,118%,113%,107%
COc1ccc(-c2ccc(-c3ccc(C(=N)N)c(F)c3)s2)cc1,-21.2% (active),-65.6% (active),-48.7% (active),-91.7% (active),-67.9% (active),-93.8% (active),-62.7% (active),-96% (active),-54.3% (active),-51.3% (active)
CC(=O)Nc1ccc2c(c1)C(N1CC3CCC(CC3)C1)c1ccccc1-2 (stereo not given),0.162% (active),52.5%,88.3%,95.8%,65.9%,91.4%,92.9%,100%,83.2%,88.6%
CC(=O)n1nc(C(=O)OC(C)(C)C)c2cc(F)c(F)cc21,104%,89.1%,105%,104%,98.5%,114%,97.5%,96.8%,106%,98.3%
COc1ccc(NC(=O)c2sc3nc4c(cc3c2N)C(O)CCC4)cc1 (stereo not given),67.6%,103%,101%,104%,95.6%,112%,106%,104%,112%,102%
C=C[C@]1(C)C=C2C(=O)[C@@]3(O)OC(=O)[C@@]4(CCCC(C)(C)[C@H]34)[C@@]2(O)CC1,-11% (active),-25.4% (active),-56.8% (active),-71.7% (active),-74.4% (active),38.4%,-92.8% (active),-90.4% (active),0.722% (active),-6.84% (active)
